# Experimental data as given in PubChem BioAssay AID1159580 (chemical genetic matrix, 2015).
# Out of some 5,500 compounds screened, about 2,000 (36%) were called active. Another 18% or so got no clear call; they are omitted. The list shows a part of the results. Values without a mark were called inactive. No stated cut-off is given here; in the data, active means normalized growth mostly below about 0.91 (no sharp cut-off); inconclusive means no clear call, values can overlap the other calls; inactive means mostly above about 0.92.
# Experiment: chemical genetic growth profiling, strain panel (AID 1159580);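 further: tested at 20 µM; growth read once vehicle control cultures reached saturation at 30 °C; 1 = growth at the plate median or of vehicle wells; lower values mean less growth of the strain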
# Details: growth OD
compound,measurement,setting,value
CC(=O)[C@H]1CCC2C3CC=C4C[C@@H](O)CC[C@]4(C)C3CC[C@@]21C (stereo partly specified),normalized growth,"S. cerevisiae deletion strains, locus YKL009W, strain mrt4, active compounds read low",0.856 (active)
same,normalized growth,"S. cerevisiae deletion strains, locus YKL068W, active compounds read low",1.01
same,normalized growth,"S. cerevisiae deletion strains, locus YKL085W, strain MDH1 (second series), active compounds read low",0.982
same,normalized growth,"S. cerevisiae deletion strains, locus YKL085W, strain MDH1, active compounds read low",0.982
same,normalized growth,"S. cerevisiae deletion strains, locus YKL160W, strain elf1, active compounds read low",0.944
same,normalized growth,"S. cerevisiae deletion strains, locus YKL190W, strain CNB1, active compounds read low",0.97
same,normalized growth,"S. cerevisiae deletion strains, locus YKR001C, strain vps1, active compounds read low",0.991
same,normalized growth,"S. cerevisiae deletion strains, locus YKR026C, strain gcn3, active compounds read low",1.01
same,normalized growth,"S. cerevisiae deletion strains, locus YKR091W, strain srl3, active compounds read low",1.01
same,normalized growth,"S. cerevisiae deletion strains, locus YLL001W, strain dnm1, active compounds read low",0.928
same,normalized growth,"S. cerevisiae deletion strains, locus YLL026W, active compounds read low",0.912 (active)
same,normalized growth,"S. cerevisiae deletion strains, locus YLL041C, strain sdh2, active compounds read low",0.999
same,normalized growth,"S. cerevisiae deletion strains, locus YLR027C, strain aat2, active compounds read low",0.926
same,normalized growth,"S. cerevisiae deletion strains, locus YLR039C, strain RIC1, active compounds read low",0.487 (active)
same,normalized growth,"S. cerevisiae deletion strains, locus YLR058C, strain SHM2, active compounds read low",0.995
same,normalized growth,"S. cerevisiae deletion strains, locus YLR102C, strain apc9, active compounds read low",1.03
same,normalized growth,"S. cerevisiae deletion strains, locus YLR113W, strain HOG1, active compounds read low",1.01
same,normalized growth,"S. cerevisiae deletion strains, locus YLR221C, strain rsa3, active compounds read low",0.923
same,normalized growth,"S. cerevisiae deletion strains, locus YLR258W, strain gsy2, active compounds read low",0.961
same,normalized growth,"S. cerevisiae deletion strains, locus YLR262C, strain YPT6 (second series), active compounds read low",0.456 (active)
same,normalized growth,"S. cerevisiae deletion strains, locus YLR262C, strain YPT6, active compounds read low",0.532 (active)
same,normalized growth,"S. cerevisiae deletion strains, locus YLR268W, strain sec22, active compounds read low",0.949
same,normalized growth,"S. cerevisiae deletion strains, locus YLR320W, strain mms22, active compounds read low",0.646 (active)
same,normalized growth,"S. cerevisiae deletion strains, locus YLR330W, strain CHS5, active compounds read low",1.02
same,normalized growth,"S. cerevisiae deletion strains, locus YLR342W, strain FKS1 (second series), active compounds read low",0.896
same,normalized growth,"S. cerevisiae deletion strains, locus YLR342W, strain FKS1, active compounds read low",0.915
same,normalized growth,"S. cerevisiae deletion strains, locus YLR357W, strain rsc2, active compounds read low",1.09
same,normalized growth,"S. cerevisiae deletion strains, locus YLR370C, strain arc18, active compounds read low",0.987
same,normalized growth,"S. cerevisiae deletion strains, locus YLR371W, strain rom2, active compounds read low",1.02
same,normalized growth,"S. cerevisiae deletion strains, locus YLR384C, strain iki3, active compounds read low",0.998
same,normalized growth,"S. cerevisiae deletion strains, locus YLR418C, strain cdc73, active compounds read low",0.791 (active)
same,normalized growth,"S. cerevisiae deletion strains, locus YML016C, strain PPZ1, active compounds read low",1
same,normalized growth,"S. cerevisiae deletion strains, locus YML032C, strain rad52, active compounds read low",0.952
same,normalized growth,"S. cerevisiae deletion strains, locus YML120C, strain ndi1, active compounds read low",0.934
same,normalized growth,"S. cerevisiae deletion strains, locus YML124C, strain tub3, active compounds read low",1.04
same,normalized growth,"S. cerevisiae deletion strains, locus YMR058W, strain fet3, active compounds read low",0.946
same,normalized growth,"S. cerevisiae deletion strains, locus YMR078C, strain ctf18, active compounds read low",1.01
same,normalized growth,"S. cerevisiae deletion strains, locus YMR125W, strain sto1, active compounds read low",0.988
same,normalized growth,"S. cerevisiae deletion strains, locus YMR129W, active compounds read low",0.985
same,normalized growth,"S. cerevisiae deletion strains, locus YMR205C, strain PFK2, active compounds read low",0.944
same,normalized growth,"S. cerevisiae deletion strains, locus YMR223W, strain ubp8, active compounds read low",0.964
same,normalized growth,"S. cerevisiae deletion strains, locus YMR231W, strain pep5, active compounds read low",1
same,normalized growth,"S. cerevisiae deletion strains, locus YMR263W, strain SAP30, active compounds read low",0.979
same,normalized growth,"S. cerevisiae deletion strains, locus YMR307W, strain GAS1, active compounds read low",1.19
same,normalized growth,"S. cerevisiae deletion strains, locus YNL067W, strain RPL9B, active compounds read low",0.935
same,normalized growth,"S. cerevisiae deletion strains, locus YNL071W, strain lat1, active compounds read low",0.716 (active)
same,normalized growth,"S. cerevisiae deletion strains, locus YNL128W, strain TEP1, active compounds read low",1.01
same,normalized growth,"S. cerevisiae deletion strains, locus YNL153C, strain GIM3, active compounds read low",0.948
same,normalized growth,"S. cerevisiae deletion strains, locus YNL183C, strain NPR1, active compounds read low",0.866
same,normalized growth,"S. cerevisiae deletion strains, locus YNL209W, strain ssb2, active compounds read low",0.983
same,normalized growth,"S. cerevisiae deletion strains, locus YNL233W, strain BNI4, active compounds read low",0.93
same,normalized growth,"S. cerevisiae deletion strains, locus YNL248C, strain rpa49, active compounds read low",0.899
same,normalized growth,"S. cerevisiae deletion strains, locus YNL250W, strain rad50, active compounds read low",1
same,normalized growth,"S. cerevisiae deletion strains, locus YNL271C, strain bni1, active compounds read low",1.02
same,normalized growth,"S. cerevisiae deletion strains, locus YNL298W, strain CLA4, active compounds read low",0.999
same,normalized growth,"S. cerevisiae deletion strains, locus YNL307C, strain MCK1, active compounds read low",0.649 (active)
same,normalized growth,"S. cerevisiae deletion strains, locus YNL322C, strain KRE1 (second series), active compounds read low",1.03
same,normalized growth,"S. cerevisiae deletion strains, locus YNL322C, strain KRE1, active compounds read low",1.01
same,normalized growth,"S. cerevisiae deletion strains, locus YNR049C, strain mso1, active compounds read low",1.01
same,normalized growth,"S. cerevisiae deletion strains, locus YNR052C, strain pop2, active compounds read low",0.992
same,normalized growth,"S. cerevisiae deletion strains, locus YOL006C, strain TOP1, active compounds read low",0.68
same,normalized growth,"S. cerevisiae deletion strains, locus YOL012C, strain htz1",1.1
same,normalized growth,"S. cerevisiae deletion strains, locus YOL147C, strain pex11, active compounds read low",1.02
same,normalized growth,"S. cerevisiae deletion strains, locus YOR001W, strain rrp6, active compounds read low",0.904
same,normalized growth,"S. cerevisiae deletion strains, locus YOR061W, strain CKA2, active compounds read low",0.991
same,normalized growth,"S. cerevisiae deletion strains, locus YOR069W, strain VPS5, active compounds read low",1.01
same,normalized growth,"S. cerevisiae deletion strains, locus YOR070C, strain gyp1, active compounds read low",0.956
same,normalized growth,"S. cerevisiae deletion strains, locus YOR080W, strain dia2, active compounds read low",0.986
same,normalized growth,"S. cerevisiae deletion strains, locus YOR083W, strain WHI5, active compounds read low",0.907
same,normalized growth,"S. cerevisiae deletion strains, locus YOR106W, strain vam3, active compounds read low",0.927
same,normalized growth,"S. cerevisiae deletion strains, locus YOR136W, strain idh2, active compounds read low",1.01
same,normalized growth,"S. cerevisiae deletion strains, locus YOR144C, strain elg1, active compounds read low",1.03
same,normalized growth,"S. cerevisiae deletion strains, locus YOR184W, strain ser1, active compounds read low",0.75 (active)
same,normalized growth,"S. cerevisiae deletion strains, locus YOR231W, strain MKK1, active compounds read low",0.958
same,normalized growth,"S. cerevisiae deletion strains, locus YOR265W, strain rbl2, active compounds read low",0.967
same,normalized growth,"S. cerevisiae deletion strains, locus YOR270C, strain vph1, active compounds read low",0.783
same,normalized growth,"S. cerevisiae deletion strains, locus YOR290C, strain snf2, active compounds read low",0.947
same,normalized growth,"S. cerevisiae deletion strains, locus YOR316C, strain cot1, active compounds read low",1.03
same,normalized growth,"S. cerevisiae deletion strains, locus YPL051W, strain arl3, active compounds read low",0.903 (active)
same,normalized growth,"S. cerevisiae deletion strains, locus YPL055C, strain LGE1, active compounds read low",0.869
same,normalized growth,"S. cerevisiae deletion strains, locus YPL078C, strain atp4, active compounds read low",0.898
same,normalized growth,"S. cerevisiae deletion strains, locus YPL106C, strain sse1, active compounds read low",1.16 [resistant] (active)
same,normalized growth,"S. cerevisiae deletion strains, locus YPL240C, strain hsp82, active compounds read low",1
same,normalized growth,"S. cerevisiae deletion strains, locus YPL241C, strain CIN2, active compounds read low",1
same,normalized growth,"S. cerevisiae deletion strains, locus YPL256C, strain CLN2, active compounds read low",1.02
same,normalized growth,"S. cerevisiae deletion strains, locus YPR119W, strain clb2, active compounds read low",1.02
same,normalized growth,"S. cerevisiae deletion strains, locus YPR141C, strain kar3, active compounds read low",1.05
same,normalized growth,"S. cerevisiae deletion strains, locus YPR163C, strain tif3, active compounds read low",1.02
same,normalized growth,"S. cerevisiae deletion strains, locus YPR167C, strain met16, active compounds read low",1.01
same,normalized growth,"S. cerevisiae deletion strains, strain wtn01, active compounds read low",0.948
same,normalized growth,"S. cerevisiae strains, strain wild type, active compounds read low",0.962
